From PubChem BioAssay AID1209 (Sanford-Burnham Center for Chemical Genomics, 2008)
The campaign covered roughly 190,000 compounds. About 810 (0.43%) were called active. The sample holds actives, similar compounds and a random draw of the others, so the mix is not that of the screen. Values without a mark were called inactive. Cut-off read from the data, not from the text of the source: active = inhibition above about 50%; inactive = the rest.

Target: Mannose-6-phosphate isomerase (Homo sapiens) (UniProt P34949)
Sequence (P34949 whole entry, looked up): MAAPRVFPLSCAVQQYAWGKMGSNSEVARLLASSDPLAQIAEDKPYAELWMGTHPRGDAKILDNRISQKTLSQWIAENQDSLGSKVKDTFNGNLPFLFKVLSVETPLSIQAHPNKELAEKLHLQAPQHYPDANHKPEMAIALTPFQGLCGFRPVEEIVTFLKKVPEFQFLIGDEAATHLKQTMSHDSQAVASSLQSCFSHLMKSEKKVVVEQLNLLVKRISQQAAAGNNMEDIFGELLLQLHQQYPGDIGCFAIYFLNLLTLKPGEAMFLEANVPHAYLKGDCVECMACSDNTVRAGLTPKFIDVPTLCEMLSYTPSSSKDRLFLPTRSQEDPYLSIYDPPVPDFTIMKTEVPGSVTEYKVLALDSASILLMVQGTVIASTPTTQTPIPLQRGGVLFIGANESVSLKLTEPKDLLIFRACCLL
Assay: inhibitors of human PMI, primary screen, biochemical, fluorescence intensity, coupled assay (AID 1209);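 note: plate controls were DMSO vehicle for no effect and wells lacking substrate for full effect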
Conditions: purified PMI enzyme, at 20 µM, active compounds read high

SMILES | inhibition
Cc1ncc(CO)c(/C=N/NC(=O)c2ccc(Br)cc2)c1O | 15.7%
COc1cc(CNc2ccc(CNc3ncn[nH]3)cc2)ccc1OCC(=O)NC(C)(C)C | 0.6%
O=C(Nc1ccc(N2CCCC2)c(Cl)c1)c1ccccc1[N+](=O)[O-] | -3.5%
COc1cc(/C=C/C(=O)OCC(=O)Nc2cc(C(F)(F)F)ccc2N2CCOCC2)ccc1O | 13%
COc1ccc(S(=O)(=O)Nc2cc(Sc3ncn[nH]3)c(O)c3ccccc23)cc1 | 98.7% (active)
Cc1c(NC(=O)CCC2CCCCC2)c(=O)n(-c2ccccc2)n1C | -13.7%
CC[n+]1c(C)sc2cc(OC)ccc21 | 73.9% (active)
C=C(C)C1Cc2c(C)nn(-c3ccccn3)c2C1 (configuration not stated) | -7.4%
Cc1cc(SCC(=O)N/N=C/c2ccc(O)c(O)c2O)c(C)cc1Br | 79.9% (active)
Cc1cccc(-n2c(Cc3ccccc3)nnc2SCC(=O)N2CCOCC2)c1 | -6.7%
N#Cc1cccc2cnccc12 | 9%
COc1ccc(CC(=O)Nc2ccc(S(=O)(=O)NCC3CCCO3)cc2)cc1 (configuration not stated) | 2.9%
COc1ccc(N=C2SCC(=O)N2Cc2ccccc2)cc1 | -10.8%
O=C1c2ccccc2C(=O)N1CN(C(=O)COc1ccccc1)c1ccccc1 | 3.5%
CN(C)c1cccc(C(=O)OCC(=O)Nc2nccs2)c1 | -1.5%
CCN(C(=O)COC(=O)c1cc(-c2ccccc2)nc2c1c(C)nn2-c1ccccc1)C1CCS(=O)(=O)C1 (configuration not stated) | 14.7%
CC(C)(C)C1=CC(=Nc2ccccc2N)C=C(C(C)(C)C)C1=O | -7.3%
O=C(CSc1nccc(=O)[nH]1)Nc1ccc(F)c(Cl)c1 | 1.7%
Cc1cccc(NC(=S)N(CCCN2CCOCC2)Cc2ccccn2)c1 | -1.4%
CCN(CC(=O)NCc1ccc(F)cc1)Cc1cc(=O)n2ccsc2n1 | -30.2%
CCC/C(O)=C1\C(=O)CC(c2ccccc2)CC1=NC(C)C(=O)O (configuration not stated) | -5.7%
COC(=O)c1ccc(C(=O)OC)c(-n2c(=O)c3ccccc3c3ccccc3c2=O)c1 | 80.2% (active)
CCC(C)(C)NC(=O)C(OC(=O)c1ccco1)c1ccccc1OC (configuration not stated) | 14.2%

SMILES | inhibition
CN(C)c1ccc(/C=N/NC(=O)c2nonc2N)cc1[N+](=O)[O-] | 12.7%
O=C(Nc1ccc2c(c1)OC1(CCCC1)O2)C1CC1 | 0.2%
Cc1cn(C2OC(COC(=O)c3ccccc3)C(OC(=O)c3ccccc3)C2OC(=O)c2ccccc2)c(=O)[nH]c1=O (configuration not stated) | 3.7%
O=c1cc(O)c2sc(Nc3ccc(F)cc3)nc2[nH]1 | 69.8% (active)
COc1ccc(NC(=O)CSc2nc3sc(C)c(C)c3c(=O)n2Cc2ccco2)cc1 | 7.7%
CC(C)c1nnc(NC(=O)CSc2ncn[nH]2)s1 | 10.7%
COc1ccc(Cc2noc(-c3ccc(OC)c(OC)c3)n2)cc1OC | 1.8%
O=C(Nc1ccc(N2CCCCCC2)cc1)c1ccccc1Cl | 21.5%
CC1=C(C)/C(=N\OS(=O)(=O)c2ccc(C)cc2)C=CC1=O | 75.6% (active)
O=C(NCc1ccccc1)c1cnc(-c2ccccn2)nc1C(F)(F)F | -3.7%
COc1cc(C2CC(=O)N3CN(Cc4ccco4)CSC3=C2C#N)ccc1OCc1ccccc1 (configuration not stated) | 50% (active)
Cc1cc2nc[nH]c2cc1[N+](=O)[O-] | 4%
NS(=O)(=O)c1ccc(CCNC(=O)c2ccc3nc4ccc(Cl)cc4c(=O)n3c2)cc1 | -11.6%
CSc1ccc(-c2nc(O)c3cnccn23)cc1 | -16.4%
COCc1ccc(O)c2ncccc12 | 23.7%
CCn1c(SCC(=O)N2CCCC2)nc2c(c1=O)SC(C)C2 (configuration not stated) | 0.5%
Cc1ccc(NC2=C/C(=N\S(=O)(=O)c3cccs3)c3ccccc3C2=O)c(C)c1 | 0.2%
COC(=O)c1c(NC(=O)/C=C/c2ccco2)sc2c1CCC2 | -2.8%
CCOc1cccc2cc(C(C)=O)oc12 | -14.2%
CC12CCC3(CO)COC(c4ccccc4O1)C2C3 (configuration not stated) | 3.4%
COc1ccc(N/C=C2\CCc3ccccc3C2=O)cc1 | 97.9% (active)
O=C(CCn1c(=O)sc2ccccc21)NCCC1=CCCCC1 | 3.6%
O=[N+]([O-])c1nn(-c2ccc3c(c2)OCCO3)n(O)c1=NC1CCCCC1 | 6%

SMILES | inhibition
CCOc1ccc(NC(=S)Nc2ccc(OCC)cc2)cc1 | 7.6%
Clc1ccccc1-c1nnc2sc(-c3ccc4c(c3)OCO4)nn12 | 50.8% (active)
O=[N+]([O-])c1ccc(Sc2n[nH]c(-c3ccccc3)n2)nc1 | 16.5%
CCOC(=O)C1CCCN(C(=O)Cn2nc(Cc3cccnc3)c3ccccc3c2=O)C1 (configuration not stated) | 5.7%
CN=C(c1ccc(C)cc1)n1c(=S)nc(-c2ccc(C)cc2)n(C)c1=S | 37.7%
COC(=O)Nc1ccc(S(=O)(=O)Nc2cnc3ccccc3n2)cc1 | -10.9%
CS(=O)(=O)N(CC(=O)NCC1CCCO1)c1cccc([N+](=O)[O-])c1 (configuration not stated) | -8.6%
c1cc2nnnn2nc1N1CCCCC1 | -6.5%
COc1ccc(CNc2cc(NCCCO)c([N+](=O)[O-])c3nonc23)cc1 | 52.3% (active)
O=C(OCC(CO)OC(CO)n1ccc(=O)[nH]c1=O)c1ccccc1 (configuration not stated) | 7.7%
Cc1ccc2[nH]c3c(c2c1)CCc1cn[nH]c1-3 | 69.4% (active)
O=C(c1cccnc1)N1N=C(C2CCCCC2)CC1(O)C(F)(F)F (configuration not stated) | -7.1%
COc1ccc(CC(NC(C)=O)C(=O)NC2CCN(C(=O)NCc3ccccc3)CC2)cc1OC (configuration not stated) | -4.4%
COCCOC(=O)C1=C(C)NC2(O)c3ccccc3C(=O)C12O (configuration not stated) | 70.5% (active)
C=CCn1sc(N)c(C(=O)OCC)c1=S | -8%
CCOC(=O)Cc1csc(NC(=O)c2c(-c3ccccc3)noc2C)n1 | 2.9%
O=S(=O)(c1ccc2c(c1)oc1ccccc12)N1CCOCC1 | 9.1%
Nc1c(C(=O)N2CCCC2)sc2nc3c(cc12)CCCCCC3 | 95% (active)
CCOC(=O)C1(CCOC)CCN(Cc2ccccc2-c2ccco2)CC1 | 3.5%
Cc1csc(SCC(=O)NC(=O)NC2CCCC2)n1 | 5.2%
COc1cccc(NC(=S)Nc2cccnc2)c1 | 10.6%
